Legend:
Type in all cases: functional
[1] = biological target: Solute carrier family 2, facilitated glucose transporter member 1 (Homo sapiens) (UniProt P11166); assay: ST_JUDE_LEISH: Cytotoxicity at 2uM final concentration against transgenic Leishmania Mexicana promastigotes LmGLUT1 that are glucose transport deficient and complemented with the human glucose transporter GLUT1. Activity is measured by DNA content using SYBR green in vitro
[2] = biological target: Hexose transporter 1 (Plasmodium falciparum) (UniProt O97467); assay: ST_JUDE_LEISH: Cytotoxicity at 2uM final concentration against transgenic Leishmania Mexicana promastigotes LmPfHT that are glucose transport deficient and complemented with the Plasmodium falciparum hexose transporter. Activity is measured by DNA content using SYBR green in vitro
[3] = biological target: Glucose transporter (Leishmania mexicana) (UniProt O61059); assay: ST_JUDE_LEISH: Cytotoxicity at 2uM final concentration against transgenic Leishmania Mexicana promastigotes LmGT2 that are glucose transport deficient and complemented with the L. Mexicana glucose transporter 2. Activity is measured by DNA content using SYBR green in vitro

Solute carrier family 2, facilitated glucose transporter member 1 (Homo sapiens), sequence (P11166 whole entry): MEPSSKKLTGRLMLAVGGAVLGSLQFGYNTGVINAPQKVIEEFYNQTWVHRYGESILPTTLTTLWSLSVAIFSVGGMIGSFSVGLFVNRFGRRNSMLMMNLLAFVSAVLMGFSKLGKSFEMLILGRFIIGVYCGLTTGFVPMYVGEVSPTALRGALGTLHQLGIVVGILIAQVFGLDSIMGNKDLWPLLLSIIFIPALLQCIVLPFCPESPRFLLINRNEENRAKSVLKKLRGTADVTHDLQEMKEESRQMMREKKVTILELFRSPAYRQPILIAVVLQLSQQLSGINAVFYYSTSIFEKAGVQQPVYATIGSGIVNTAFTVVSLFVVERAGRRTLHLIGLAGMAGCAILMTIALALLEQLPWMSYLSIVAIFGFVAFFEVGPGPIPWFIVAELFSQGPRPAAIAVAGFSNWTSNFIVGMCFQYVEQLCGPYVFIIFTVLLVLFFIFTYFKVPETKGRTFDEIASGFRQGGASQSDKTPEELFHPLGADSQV

| Structure (SMILES) | inhibition [1] [%] | inhibition [2] [%] | inhibition [3] [%] |
| --- | --- | --- | --- |
| CCCOc1cc2c(cc1OCCC)C(C=Cc1ccc(Cl)cc1Cl)=NC(C)C2 (centres undefined) | 94.6 | 96.7 | 94.4 |
| CC(C)c1ccc(CN2CCCCC(NC(=O)c3cc(-c4cccc(F)c4)cs3)C2)cc1 (centres undefined) | -2.71 | 3 | 0.54 |
| Cc1ccc(Nc2nc(C)cc(Nc3cccc(NS(C)(=O)=O)c3)n2)cc1 | 11.5 | 12.5 | 9.23 |
| CCc1cc(=O)[nH]c(-n2nc(C)cc2NC(=O)CC(c2ccccc2)c2ccccc2)n1 | 11.2 | 15.2 | -1.68 |
| CCN(CC)CCNC(=O)c1ccc(Nc2ncc([N+](=O)[O-])c(Nc3ccccc3OC)n2)cc1 | 4.77 | 4.91 | 3.73 |
| CCCCCCN1CCC(NCc2ccc(C)cc2)CC1 | 12.6 | 16 | 17.6 |
| O=C(NC1CCN(c2ccnc3ccccc23)C1)c1cccc(C(F)(F)F)c1 (centres undefined) | 2.99 | 1.24 | 1.91 |
| Cc1[nH]c(C)c(-c2ccc(OCCn3cnc(Cl)c3Cl)cc2)c(=O)c1Br | -1.35 | -0.56 | -0.52 |
| O=C(Cn1cc(C=C2SC(=NC3CCCC3)N(C3CCCC3)C2=O)c2ccccc21)N1CCCC1 | 4.24 | 1.46 | 0.81 |
| O=C(Nc1cccnc1)c1ccc(-c2cc3ccncc3cc2OC2CCNCC2)s1 | 2.38 | 2.54 | 2.16 |
| O=C(Cc1cccs1)NC(CCCN1CCC(Oc2cccc(Cl)c2)CC1)c1ccc(Cl)c(Cl)c1 (centres undefined) | 1.97 | -1.59 | -1.89 |
| Cc1nc2nc(N)nc(N)c2c(C)c1Cc1cccc(C(N)=O)c1 | 1.17 | 1.95 | -1.43 |
| OCCCCCCNc1ccnc2[nH]c3ccc(I)cc3c12 | 8.64 | 6.33 | 3.14 |
| CN1CCN(Cc2ccc(-c3ccc4c(Nc5ccc(Cl)cc5F)ccnc4c3)o2)CC1 | 11.9 | 11.8 | 11.1 |
| Fc1cc(Cl)ccc1Nc1ccnc2cc(I)ccc12 | 2.92 | 5.41 | 3.25 |
| COc1ccc(-c2cccc(NC(=O)c3cccc(C#N)c3)c2)cc1CN(C)CCO | 3.7 | 5.06 | 5.5 |
| Cc1ccccc1NC(=S)NC1CCN(CCCCCNC(=O)/C=C/c2ccc(Cl)c(Cl)c2)CC1 | 5.52 | 4.69 | 2.71 |
| Cc1ccc(Cn2nc(Cl)c(N3CCNCC3)cc2=O)cc1NC(=O)Nc1ccc(-c2ccccc2)cc1 | 1.36 | 5.15 | 6.75 |
| Cc1[nH]c(C)c(-c2ccc(-c3ccc(OC(F)(F)F)cc3)cc2)c(=O)c1Cl | 4.71 | 3.77 | -2.04 |
| Cc1ccc(Nc2nc3cc(N(C)c4ccnc(Nc5cccc(CCS(C)(=O)=O)c5)n4)ccc3n2C)cc1 | 3.07 | 7.25 | 3.82 |
| COc1ccc(CCCON2C(=N)N=C(N)NC2(C)C)cc1 | 16.7 | 23 | 18 |
| Cc1ccc(CNC(=O)[C@H](CCCN)Nc2nc(Nc3ccccc3)ncc2C)cc1 | 1.37 | 0.93 | 1.15 |
| O=S(=O)(NC1CCN(c2ccnc3ccccc23)C1)c1ccc(OC(F)(F)F)cc1 (centres undefined) | 2.25 | -0.51 | 2.41 |
| COc1ccc(-c2nc(NC(=O)CSc3ccc([N+](=O)[O-])cc3)sc2C)cc1 | 0.33 | -0.37 | -1.33 |
| Cc1cccc(C(=O)N2CCN(Cc3cccc(NC(=O)c4ccco4)c3)CC2)c1 | -1.31 | 1.48 | 1.47 |

| Structure (SMILES) | inhibition [1] [%] | inhibition [2] [%] | inhibition [3] [%] |
| --- | --- | --- | --- |
| COc1ccc2c(NN=Cc3ccc(F)cc3)ccnc2c1 | 1.29 | 2.43 | 1.85 |
| Cc1cccc2nc(-c3ccc(-c4ccc(CN5CCN(CC6CCCN(C)C6)CC5)cc4)s3)[nH]c12 (centres undefined) | 8.45 | 21.1 | 8.04 |
| CN(C)CCN(C)Cc1ccc(-c2ccc(NS(=O)(=O)c3cccc4cccnc34)cc2)cc1 | 9.5 | 9.32 | 3.58 |
| N=C(N)NC(=O)Nc1cc(Cl)c(Cl)c(Br)c1 | 6.7 | 5.82 | 2.08 |
| Cn1nc(C(F)(F)F)c(-c2ccc(F)cc2)c1NC(=O)Nc1ccc(F)cc1 | 3.38 | 4.67 | 4.05 |
| O=c1cc(NCCCNCc2cc(Br)cs2)[nH]c2ccccc12 | 3.94 | 2.8 | 2.59 |
| CN1CCN(c2ccnc3ccc(NC(=O)Nc4ccc(-c5ccncc5)c(C#N)c4)cc23)CC1 | -0.68 | -2.42 | -2.77 |
| CC1(C)Cc2c([nH]c3ccccc23)C(CCCCCCCCC2=NC(C)(C)Cc3c2[nH]c2ccccc32)=N1 | 8.46 | 6.32 | 0.21 |
| C=C[C@H]1CN(CCCCCCC)CC[C@H]1C[C@@H](Cc1ccnc2ccc(OC)cc12)OC(=O)[C@](OC)(c1ccccc1)C(F)(F)F | 0.1 | -0.32 | -3.72 |
| CSC1=NC(=Nc2ccccc2C)C2(CCC(C(C)(C)C)CC2)N1c1ccccc1Cl (centres undefined) | -1.03 | -3.95 | -2.88 |
| COc1ccccc1CCNc1nc(C)cc(NCCC(=O)NCCOc2ccccc2)n1 | 5.24 | 7.33 | 2.01 |
| O=C(N[C@H]1CCN(Cc2ccc(OCCCN3CCCCC3)cc2)C1)c1ccc2ccccc2c1 | 4.56 | 6.47 | 2.1 |
| Cc1cc(NC(=O)Nc2ccc3ccn(C)c3c2)c2ccccc2n1 | 13 | 10.7 | 8.87 |
| Cc1cc(NCCC(=O)NCCOc2ccccc2)nc(NCc2ccccc2C)n1 | 3.15 | 0.58 | 0.45 |
| O=C(NC1CCCCN(Cc2ccc3c(c2)OCCO3)C1)c1cc(-c2ccccc2F)cs1 (centres undefined) | 12.7 | 16.4 | 12.8 |
| CC(C)c1ccc(Cn2cc(-c3ccncc3)c3cc(OCc4ccccc4)ccc32)cc1 | 0.76 | 0.58 | 2.49 |
| CCOC(=O)c1c(NC(=O)c2ccccc2)sc2c(O)c(CN(CC)CC)ccc12 | 12 | 5.42 | 2.36 |
| O=C(Nc1ccc(Br)cc1)N(CCN1CCOCC1)CC(O)COc1ccc(Cl)c(F)c1 (centres undefined) | -0.94 | -1.53 | 1.5 |
| CN(C)CCOc1ccc(NC(=O)NC(C)(C)c2nc(-c3ccc(Cl)c(O)c3)c(-c3ccncc3)[nH]2)cc1 | -2.42 | -2.62 | -2.59 |
| CCOC(=O)c1cc(=O)c2ccc(OCC#N)cc2o1 | 88.5 | 82.1 | 74.8 |
| O=C(Nc1ccc(-c2nc3ccccc3[nH]2)cc1)c1ccc(N2CCOCC2)c([N+](=O)[O-])c1 | -0.45 | -0.76 | -0.91 |
| CCOC(=O)c1ccc(-c2cnc(N)c(-c3nc4cccc(C)c4[nH]3)c2)cc1 | 6.18 | 6.96 | 4.47 |
| Cn1cnc(CCNC(=O)c2cccc(-c3ccc(-c4nc5cc(F)ccc5[nH]4)cc3)c2)c1 | 1.27 | 1.88 | 0.3 |
| COc1cccc(-c2nn(C)c3sc(C(=O)NCCN(C)Cc4ccccc4)cc23)c1 | 2.97 | -0.73 | 2.24 |
| COc1cc(NC(=O)/C=C/c2cc(F)cc(F)c2F)cc(OCCN2CCC(O)(c3ccccc3)CC2)c1 | 3.43 | 1.97 | 2.47 |

| Structure (SMILES) | inhibition [1] [%] | inhibition [2] [%] | inhibition [3] [%] |
| --- | --- | --- | --- |
| CC(C)CNCc1ccc(-c2cccc(CN(CCCN3CCN(C)CC3)C(=O)/C=C/c3ccccc3)c2)cc1 | 5.83 | 5.21 | 5.27 |
| COCCn1c(C)cc(C(=O)CN2C(=O)NC(C)(c3ccc(C(C)(C)C)cc3)C2=O)c1C (centres undefined) | -1.09 | 1.07 | 1.71 |
| O=C(Nc1ccc(OC2CCN(Cc3ccc(F)cc3)CC2)c(Cl)c1)c1ccco1 | 1.06 | 1.1 | 3.28 |
| Oc1ccc(C=NNC(S)=Nc2cccc3ccccc23)c(O)c1 | 4.86 | 4.96 | 2.47 |
| COc1ccc(-c2cccc(CNC3CCN(CC4Cn5c(=O)ccc6ccc(F)c4c65)CC3)c2)cc1 (centres undefined) | 10.7 | 10 | 8.16 |
| CC1(C)N=C(N)N=C(N)N1O | -0.13 | 1.38 | 0.94 |
| COc1ccc(N2CCN(CCCOc3ccc(NC(=O)c4cc(Cl)cc(Cl)c4)cc3)CC2)c(OC)c1 | 6.5 | 5.97 | 6.22 |
| O=c1cc(NCCCNCc2ccc(Cl)c(Cl)c2)[nH]c2cc(F)cc(F)c12 | 3.21 | 2.15 | 3.08 |
| O=C(NC1CCN(Cc2ccccc2)C1)c1ccc(Nc2ccc(Br)cc2)nc1 (centres undefined) | 1.79 | 0.12 | -1.43 |
| NC[C@H](CC1CCCCC1)NC(=O)c1ccc(-c2ccnc3[nH]ccc23)s1 | 7.16 | 3.21 | 2.91 |
| O=C(NCCN1CCCC1)c1cccc(-c2ccc(-c3nc4ccccc4[nH]3)cc2)c1 | 3.79 | 5.32 | 4.26 |
| COc1ccccc1CN1CCC(CNC(=O)c2cc(-c3ccc(N(C)C)cc3)cs2)C1 (centres undefined) | 15.2 | 11.8 | 10.9 |
| Cc1c(OC(C)C)nc2ccccc2c1C(=O)N[C@H](c1cccc(F)c1)C1CC1 | 0.15 | -0.55 | -0.32 |
| COc1cc(Cc2cnc(N)nc2N)ccc1OCc1cccc(Oc2ccccc2)c1 | 2.15 | 1.48 | 0.19 |
| COc1ccc(NC(=O)/C=C/c2ccc(Cl)c(Cl)c2)cc1N1CCN(C)CC1 | 9.73 | 4.85 | 6.48 |
| CN1CCCC(CN2CCN(Cc3cccc(-c4ccc(-c5nc6ccccc6[nH]5)s4)c3)CC2)C1 (centres undefined) | 7.08 | 6.85 | 3.05 |
| CC(=O)Nc1ccc(CN2CCC(CNC(=O)c3cc(-c4cccc(C(F)(F)F)c4)cs3)C2)cc1 (centres undefined) | -0.71 | 0.04 | -5.57 |
| COc1ccc(CNC(=O)c2cnc3cc(-c4c(C)noc4C)ccc3c2Nc2ccccc2C(C)(C)C)cc1 | 3.17 | 4.17 | 1.52 |
| NCC(=O)Nc1cccc(Nc2nccc(-c3c(-c4cccc(NC(=O)c5ccccc5)c4)nn4ccccc34)n2)c1 | 3.36 | 7.49 | 1.14 |
| CCOC(=O)c1c(-c2ccccc2)nc2c(sc3ccccc32)c1O | 5.5 | 5.15 | 5.35 |
| COc1ccc(Br)cc1/C=C/C(=O)Nc1ccc(C2CCCN(C)C2)cc1 (centres undefined) | 3.89 | 2.73 | 5.71 |
| O=C(Nc1ccccc1)OCCOc1ccc(CC2SC(=O)NC2=O)cc1 (centres undefined) | 2.13 | 3.76 | 2.23 |
| Cc1cc(N[C@@H](CC(C)C)C(=O)NCCc2ccccc2)nc(NCc2ccccc2C)n1 | 2.23 | 4.73 | -0.21 |
